From the supplement of paper PMC10849652 come the findings set out here.

The full data set covers some 7,900 targets. This sample favours those with a hit. About 0.6% of all pairs of compound and target were hits.

UniProt P22830, sequence (P22830 whole entry, looked up): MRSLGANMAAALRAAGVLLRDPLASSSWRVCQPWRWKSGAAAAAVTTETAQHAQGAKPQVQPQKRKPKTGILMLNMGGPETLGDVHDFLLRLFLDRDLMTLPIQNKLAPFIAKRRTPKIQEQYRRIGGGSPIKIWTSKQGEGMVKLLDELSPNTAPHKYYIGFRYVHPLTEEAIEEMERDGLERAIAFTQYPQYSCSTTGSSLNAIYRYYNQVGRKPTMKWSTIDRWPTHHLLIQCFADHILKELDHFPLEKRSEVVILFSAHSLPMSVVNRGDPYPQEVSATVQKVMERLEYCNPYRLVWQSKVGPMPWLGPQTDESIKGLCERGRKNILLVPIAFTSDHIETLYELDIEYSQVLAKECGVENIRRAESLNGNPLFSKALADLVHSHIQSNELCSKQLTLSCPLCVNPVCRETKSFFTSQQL
UniProt Q9P2D3, sequence (Q9P2D3 whole entry, looked up): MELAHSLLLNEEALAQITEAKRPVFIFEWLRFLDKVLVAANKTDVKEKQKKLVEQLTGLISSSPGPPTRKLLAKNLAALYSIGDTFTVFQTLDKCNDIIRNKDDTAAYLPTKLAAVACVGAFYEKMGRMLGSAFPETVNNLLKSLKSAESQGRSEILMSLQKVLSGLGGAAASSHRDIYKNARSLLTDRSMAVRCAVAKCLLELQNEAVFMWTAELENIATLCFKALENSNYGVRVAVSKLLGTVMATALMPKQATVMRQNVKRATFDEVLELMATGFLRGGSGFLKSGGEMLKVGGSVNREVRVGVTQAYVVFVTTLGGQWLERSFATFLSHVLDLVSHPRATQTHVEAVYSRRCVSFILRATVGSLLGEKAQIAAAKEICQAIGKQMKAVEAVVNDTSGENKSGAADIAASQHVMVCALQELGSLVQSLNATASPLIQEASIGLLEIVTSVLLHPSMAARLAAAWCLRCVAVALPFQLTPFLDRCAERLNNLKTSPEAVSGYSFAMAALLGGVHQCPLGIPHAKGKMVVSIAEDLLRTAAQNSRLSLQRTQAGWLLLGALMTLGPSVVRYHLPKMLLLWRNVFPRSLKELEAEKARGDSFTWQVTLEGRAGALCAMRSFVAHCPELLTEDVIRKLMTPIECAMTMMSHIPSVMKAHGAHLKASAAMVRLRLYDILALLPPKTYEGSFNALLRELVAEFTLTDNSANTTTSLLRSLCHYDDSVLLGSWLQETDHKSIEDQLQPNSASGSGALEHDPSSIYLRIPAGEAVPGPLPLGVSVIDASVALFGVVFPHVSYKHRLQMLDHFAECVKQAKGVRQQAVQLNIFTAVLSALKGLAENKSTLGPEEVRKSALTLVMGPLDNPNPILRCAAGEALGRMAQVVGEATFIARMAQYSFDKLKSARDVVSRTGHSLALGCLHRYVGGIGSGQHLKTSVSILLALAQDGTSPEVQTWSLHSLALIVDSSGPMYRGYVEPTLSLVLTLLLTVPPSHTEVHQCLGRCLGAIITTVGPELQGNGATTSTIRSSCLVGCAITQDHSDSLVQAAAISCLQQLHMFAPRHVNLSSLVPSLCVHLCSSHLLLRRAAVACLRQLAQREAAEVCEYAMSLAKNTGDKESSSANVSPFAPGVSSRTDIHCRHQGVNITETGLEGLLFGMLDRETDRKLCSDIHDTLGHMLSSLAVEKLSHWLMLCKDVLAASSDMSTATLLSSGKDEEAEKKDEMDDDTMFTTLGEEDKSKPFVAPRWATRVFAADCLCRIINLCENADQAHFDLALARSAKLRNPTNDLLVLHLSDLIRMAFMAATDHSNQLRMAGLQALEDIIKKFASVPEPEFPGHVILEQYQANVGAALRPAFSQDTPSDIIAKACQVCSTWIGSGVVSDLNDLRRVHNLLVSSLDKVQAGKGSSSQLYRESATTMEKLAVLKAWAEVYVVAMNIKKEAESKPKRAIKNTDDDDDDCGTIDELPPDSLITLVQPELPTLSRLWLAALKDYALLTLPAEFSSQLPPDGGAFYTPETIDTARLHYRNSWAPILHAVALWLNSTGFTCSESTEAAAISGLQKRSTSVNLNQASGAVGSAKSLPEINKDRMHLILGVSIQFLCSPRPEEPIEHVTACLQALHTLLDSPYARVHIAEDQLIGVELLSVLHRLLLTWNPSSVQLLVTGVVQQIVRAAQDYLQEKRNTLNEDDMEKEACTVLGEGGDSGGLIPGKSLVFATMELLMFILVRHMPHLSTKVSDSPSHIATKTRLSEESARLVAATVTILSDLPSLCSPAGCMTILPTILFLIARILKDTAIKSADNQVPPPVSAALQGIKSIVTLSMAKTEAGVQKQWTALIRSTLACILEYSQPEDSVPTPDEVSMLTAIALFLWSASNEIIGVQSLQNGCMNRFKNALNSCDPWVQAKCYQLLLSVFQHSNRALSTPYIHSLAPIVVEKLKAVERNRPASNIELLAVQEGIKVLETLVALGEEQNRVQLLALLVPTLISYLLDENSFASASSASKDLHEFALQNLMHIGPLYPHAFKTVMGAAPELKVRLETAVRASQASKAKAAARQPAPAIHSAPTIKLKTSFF
UniProt Q9P2H3, sequence (Q9P2H3 whole entry, looked up): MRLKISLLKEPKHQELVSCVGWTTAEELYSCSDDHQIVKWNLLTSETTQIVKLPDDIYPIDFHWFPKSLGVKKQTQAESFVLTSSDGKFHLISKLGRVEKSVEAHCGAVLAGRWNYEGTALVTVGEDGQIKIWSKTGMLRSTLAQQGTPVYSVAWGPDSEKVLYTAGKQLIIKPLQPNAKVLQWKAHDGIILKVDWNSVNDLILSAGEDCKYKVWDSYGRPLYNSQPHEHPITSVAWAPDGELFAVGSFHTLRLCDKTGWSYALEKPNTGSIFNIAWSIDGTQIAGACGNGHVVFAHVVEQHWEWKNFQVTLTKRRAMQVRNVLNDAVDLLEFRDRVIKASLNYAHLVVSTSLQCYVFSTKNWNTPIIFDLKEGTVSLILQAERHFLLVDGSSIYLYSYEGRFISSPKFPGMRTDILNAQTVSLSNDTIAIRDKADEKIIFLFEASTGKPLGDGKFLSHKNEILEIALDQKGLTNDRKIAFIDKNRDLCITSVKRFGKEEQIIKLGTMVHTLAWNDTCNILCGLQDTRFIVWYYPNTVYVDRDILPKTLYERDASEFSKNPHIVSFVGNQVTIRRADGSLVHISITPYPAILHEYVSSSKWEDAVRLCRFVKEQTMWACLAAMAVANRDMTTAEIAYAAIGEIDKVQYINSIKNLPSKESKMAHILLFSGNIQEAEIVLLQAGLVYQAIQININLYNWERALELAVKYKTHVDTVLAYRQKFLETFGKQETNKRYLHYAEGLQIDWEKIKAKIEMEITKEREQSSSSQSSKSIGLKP
UniProt P15586, sequence (P15586 whole entry, looked up): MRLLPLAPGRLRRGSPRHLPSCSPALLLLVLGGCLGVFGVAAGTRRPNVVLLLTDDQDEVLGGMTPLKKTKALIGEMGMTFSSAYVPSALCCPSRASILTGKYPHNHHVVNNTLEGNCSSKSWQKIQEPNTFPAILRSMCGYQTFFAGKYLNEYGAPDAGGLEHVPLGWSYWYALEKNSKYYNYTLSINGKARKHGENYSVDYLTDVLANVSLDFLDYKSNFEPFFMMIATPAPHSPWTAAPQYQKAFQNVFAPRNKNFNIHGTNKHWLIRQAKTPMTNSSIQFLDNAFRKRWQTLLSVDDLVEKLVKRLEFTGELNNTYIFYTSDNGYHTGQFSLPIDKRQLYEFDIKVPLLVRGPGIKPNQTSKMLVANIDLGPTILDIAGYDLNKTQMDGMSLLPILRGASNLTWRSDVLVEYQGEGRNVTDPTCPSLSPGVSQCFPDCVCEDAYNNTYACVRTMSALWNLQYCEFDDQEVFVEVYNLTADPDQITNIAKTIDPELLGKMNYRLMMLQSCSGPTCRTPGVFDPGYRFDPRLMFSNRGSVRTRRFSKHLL
UniProt Q9H4G4, sequence (Q9H4G4 whole entry, looked up): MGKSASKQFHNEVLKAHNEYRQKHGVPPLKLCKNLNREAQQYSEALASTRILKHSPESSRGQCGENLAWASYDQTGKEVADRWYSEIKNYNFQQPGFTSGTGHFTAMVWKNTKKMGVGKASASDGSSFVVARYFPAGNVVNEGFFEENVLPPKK
UniProt P55084, sequence (P55084 whole entry, looked up): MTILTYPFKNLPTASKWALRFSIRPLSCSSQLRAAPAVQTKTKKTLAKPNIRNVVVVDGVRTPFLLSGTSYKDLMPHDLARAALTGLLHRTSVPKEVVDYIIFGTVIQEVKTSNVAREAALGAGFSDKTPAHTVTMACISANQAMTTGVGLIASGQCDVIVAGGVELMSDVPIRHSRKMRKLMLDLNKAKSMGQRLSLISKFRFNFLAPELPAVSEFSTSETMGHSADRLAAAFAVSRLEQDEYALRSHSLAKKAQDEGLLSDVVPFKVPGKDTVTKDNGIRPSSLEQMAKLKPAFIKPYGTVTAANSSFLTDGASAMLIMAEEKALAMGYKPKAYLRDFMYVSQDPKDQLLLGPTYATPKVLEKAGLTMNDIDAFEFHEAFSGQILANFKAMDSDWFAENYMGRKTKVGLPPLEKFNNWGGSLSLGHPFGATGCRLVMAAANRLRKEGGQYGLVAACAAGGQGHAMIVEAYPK
UniProt Q13889, sequence (Q13889 whole entry, looked up): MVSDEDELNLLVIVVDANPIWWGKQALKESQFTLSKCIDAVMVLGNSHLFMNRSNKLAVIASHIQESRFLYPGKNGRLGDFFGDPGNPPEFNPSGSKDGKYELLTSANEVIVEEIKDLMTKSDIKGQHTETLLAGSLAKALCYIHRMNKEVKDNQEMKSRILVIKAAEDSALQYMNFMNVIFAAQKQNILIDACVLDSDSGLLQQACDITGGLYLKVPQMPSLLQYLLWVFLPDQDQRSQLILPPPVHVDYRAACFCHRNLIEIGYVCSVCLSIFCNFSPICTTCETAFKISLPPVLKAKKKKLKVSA
UniProt P09211, sequence (P09211 whole entry, looked up): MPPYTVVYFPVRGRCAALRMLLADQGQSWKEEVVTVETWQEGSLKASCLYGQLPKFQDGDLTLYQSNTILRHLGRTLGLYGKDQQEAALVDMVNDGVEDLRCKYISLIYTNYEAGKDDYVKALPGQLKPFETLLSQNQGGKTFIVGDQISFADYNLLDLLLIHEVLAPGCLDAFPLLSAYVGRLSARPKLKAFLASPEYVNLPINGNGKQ

Compound in one test: CCCS(=O)(=O)Nc1ccc(F)c(C(=O)c2c[nH]c3ncc(-c4ccc(Cl)cc4)cc23)c1F [vemurafenib]
In words: log2 fold change, soluble protein after heating vs DMSO (PISA); higher = thermal stabilisation; K562 cells, 10 uM, 30 min; active = over 0.2 and 3.5 SD of the protein, either way, in both replicates (recomputed). In a few lines: (§1)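 K562 cells at 2×10^6 cells/mL were exposed to 10 μM compound for 30 min, then aliquots were heated for 3 min across 48°C-58°C, pooled, and extracted in PBS containing 0.5% NP-40 at 4°C. The supernatant after 21,000xg for 90 min was taken as soluble protein and measured by TMTpro 16plex LC-MS/MS with channel sums equalised. Thermal stability is reported relative to control samples, with values from duplicates. Fold changes are given on a log2 scale.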
Consider IFT80 isoform 3 (UniProt Q9P2H3), for which the log2 fold change was -0.042 (inactive).

Regarding FBXO42 (UniProt Q6P3S6), the log2 fold change was -0.086 (inactive).

Regarding HMGN2 (UniProt P05204), the log2 fold change was 0.032 (inactive).

On to HADHA (UniProt P40939), for which the log2 fold change is -0.017 (inactive).

Take HEATR5B (UniProt Q9P2D3): the log2 fold change was 0.019 (inactive).

On to GLIPR2 (UniProt Q9H4G4), for which the log2 fold change was 0.092 (inactive).

For the target GNS (UniProt P15586), the log2 fold change was 0.023 (inactive).

In the case of HIP1R (UniProt O75146), the log2 fold change was -0.026 (inactive).

For HADHB (UniProt P55084), the log2 fold change is -0.047 (inactive).

Take GSTP1 (UniProt P09211): the log2 fold change is 0.022 (inactive).

Consider FECH isoform 2 (UniProt P22830), for which the log2 fold change was 0.022 (inactive).

Take GTF2H3 (UniProt Q13889): the log2 fold change was -0.081 (inactive).

Compound in another test: CCCS(=O)(=O)Nc1ccc(F)c(C(=O)c2c[nH]c3ncc(Cl)cc23)c1F
The test is described as above. In a few lines: as §1
On to GIGYF2 (UniProt Q6Y7W6), for which the log2 fold change is 0.048 (inactive).

As to HSPA8 (UniProt P11142), the log2 fold change was -0.02 (inactive).

Take FNTA (UniProt P49354): the log2 fold change is -0.047 (inactive).

Regarding HOMER1 (UniProt Q86YM7), the log2 fold change is 0.071 (inactive).

Consider GTF2A1 (UniProt P52655), for which the log2 fold change is -0.057 (inactive).

On to GNG5 (UniProt P63218), for which the log2 fold change is 0.004 (inactive).

Take FYB1 isoform 3 (UniProt O15117): the log2 fold change is 0.169 (inactive).

GDPD1 (UniProt Q8N9F7): the log2 fold change was -0.081 (inactive).

FNTB (UniProt P49356): the log2 fold change was -0.052 (inactive).

Take HECTD1 (UniProt Q9ULT8): the log2 fold change was 0.126 (inactive).

As to GGA2 (UniProt Q9UJY4), the log2 fold change was 0.017 (inactive).

Turning to GCDH (UniProt Q92947), the log2 fold change was 0.002 (inactive).

Take GABARAPL2 (UniProt P60520): the log2 fold change was 0.051 (inactive).

GNB2 (UniProt P62879): the log2 fold change is 0.036 (inactive).

Regarding FBXO3 (UniProt Q9UK99), the log2 fold change was -0.025 (inactive).

In the case of FKBP7 (UniProt Q9Y680), the log2 fold change was -0.097 (inactive).

As to GALNT4 (UniProt Q8N4A0), the log2 fold change is -0.001 (inactive).

For the target HMOX2 (UniProt P30519), the log2 fold change was 0.012 (inactive).

Turning to ICAM1 (UniProt P05362), the log2 fold change was -0.034 (inactive).

For GDI1 (UniProt P31150), the log2 fold change was -0.008 (inactive).

As to FANCD2 isoform 1 (UniProt Q9BXW9), the log2 fold change is 0.099 (inactive).

With GBF1 (UniProt Q92538), the log2 fold change was 0.059 (inactive).

For GAGE12F (UniProt P0CL80), the log2 fold change is -0.018 (inactive).

IFT80 isoform 3 (UniProt Q9P2H3): the log2 fold change was 0.039 (inactive).

As for FBXO42 (UniProt Q6P3S6), the log2 fold change was 0.083 (inactive).

In the case of HMGN2 (UniProt P05204), the log2 fold change is -0.058 (inactive).

Turning to HADHA (UniProt P40939), the log2 fold change was -0.006 (inactive).

For the target HEATR5B (UniProt Q9P2D3), the log2 fold change is -0.014 (inactive).

As for GLIPR2 (UniProt Q9H4G4), the log2 fold change is -0.014 (inactive).

Turning to GNS (UniProt P15586), the log2 fold change is -0.005 (inactive).

For HIP1R (UniProt O75146), the log2 fold change is 0.036 (inactive).

HADHB (UniProt P55084): the log2 fold change is -0.042 (inactive).

Take GSTP1 (UniProt P09211): the log2 fold change is -0.006 (inactive).

FECH isoform 2 (UniProt P22830): the log2 fold change is -0.167 (inactive).

Turning to GTF2H3 (UniProt Q13889), the log2 fold change is -0.021 (inactive).

Compound in another test: CCCc1cc(C)[nH]c(=O)c1CNC(=O)c1cc(-c2ccnc(N3CCN(C)CC3)c2)cc2c1cnn2C(C)C
Described as above. The essentials:
as §1
Turning to GIGYF2 (UniProt Q6Y7W6), the log2 fold change was 0.049 (inactive).

Turning to HSPA8 (UniProt P11142), the log2 fold change was 0.04 (inactive).

In the case of FNTA (UniProt P49354), the log2 fold change is 0.007 (inactive).

For the target HOMER1 (UniProt Q86YM7), the log2 fold change is 0.085 (inactive).

Regarding GTF2A1 (UniProt P52655), the log2 fold change is -0.011 (inactive).

GNG5 (UniProt P63218): the log2 fold change is 0.022 (inactive).

As to FYB1 isoform 3 (UniProt O15117), the log2 fold change was -0.03 (inactive).

For the target GDPD1 (UniProt Q8N9F7), the log2 fold change was 0.099 (inactive).

For the target FNTB (UniProt P49356), the log2 fold change is 0.029 (inactive).

Consider HECTD1 (UniProt Q9ULT8), for which the log2 fold change was 0.054 (inactive).

Take GGA2 (UniProt Q9UJY4): the log2 fold change was -0.059 (inactive).

For the target GCDH (UniProt Q92947), the log2 fold change is 0.009 (inactive).

On to GABARAPL2 (UniProt P60520), for which the log2 fold change was -0.03 (inactive).

GNB2 (UniProt P62879): the log2 fold change was 0.012 (inactive).

For the target FBXO3 (UniProt Q9UK99), the log2 fold change was -0.057 (inactive).

As to FKBP7 (UniProt Q9Y680), the log2 fold change is -0.025 (inactive).

For the target GALNT4 (UniProt Q8N4A0), the log2 fold change was -0.01 (inactive).

Take HMOX2 (UniProt P30519): the log2 fold change was 0.097 (inactive).

Regarding ICAM1 (UniProt P05362), the log2 fold change is 0.001 (inactive).

Regarding GDI1 (UniProt P31150), the log2 fold change is -0.027 (inactive).

FANCD2 isoform 1 (UniProt Q9BXW9): the log2 fold change was -0.031 (inactive).

With GBF1 (UniProt Q92538), the log2 fold change is 0.014 (inactive).

Take GAGE12F (UniProt P0CL80): the log2 fold change was -0.031 (inactive).

Take IFT80 isoform 3 (UniProt Q9P2H3): the log2 fold change was -0.013 (inactive).

Turning to FBXO42 (UniProt Q6P3S6), the log2 fold change was -0.025 (inactive).

Turning to HMGN2 (UniProt P05204), the log2 fold change was -0.078 (inactive).

Regarding HADHA (UniProt P40939), the log2 fold change is 0.1 (inactive).

With HEATR5B (UniProt Q9P2D3), the log2 fold change is -0.024 (inactive).

Regarding GLIPR2 (UniProt Q9H4G4), the log2 fold change is 0.028 (inactive).

For the target GNS (UniProt P15586), the log2 fold change was 0.003 (inactive).

Take HIP1R (UniProt O75146): the log2 fold change is -0.006 (inactive).

On to HADHB (UniProt P55084), for which the log2 fold change was 0.113 (inactive).

Regarding GSTP1 (UniProt P09211), the log2 fold change was -0.1 (inactive).

As for FECH isoform 2 (UniProt P22830), the log2 fold change was 0.367 (inactive).

Regarding GTF2H3 (UniProt Q13889), the log2 fold change is -0.112 (inactive).
